Measurements published in PubChem BioAssay (Tox21).
Results filed as inconclusive are left out. The source made the active and inactive calls. Unless noted, calls come from the whole dose curve; as a rule, active = well fitted curve in the direction sought with a large enough effect in the repeat runs; inconclusive = weak or mixed curves; inactive = no such curve, though single readings can be large; an effect the other way counts as inactive or inconclusive.

Experiments:
[1] = A CellTox Green Cytotoxicity Assay to monitor cytotoxicity in HepG2 cells - 8 hour (AID 1224890); note: nearly all actives have a fitted effect of over 45% in size
Summary of the method: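 Cells and non-lytic dye reagent are dispensed together (600 HepG2 cells/well) and incubated 5 h before DMSO compound transfer. Kinetic fluorescence is then recorded in the same wells during 40 h at 37 C.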

[2] = qHTS assay to identify small molecule antagonists of the estrogen receptor alpha (ER-alpha) signaling pathway using the BG1 cell line in the presence of 0.1 nM 17-beta-estradiol - cell viability counter screen (AID 1259241); note: nearly all actives have a fitted effect of over 40% in size
Summary of the method: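 Viability in VM7Luc4E2 cells after 22 hr compound exposure under 0.1 nM 17beta-estradiol stimulation, by CellTiter-Fluor.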

[3] = qHTS assay to identify small molecule antagonists of the androgen receptor (AR) signaling pathway using the MDA cell line in the presence of 0.5 nM R1881 - cell viability counter screen (AID 1259242); note: nearly all actives have a fitted effect of over 45% in size
Summary of the method: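 Steps: plate MDA-kb2 cells, rest 5 hr at 37C without CO2; pin in compounds in DMSO; add R1881 to 0.5 nM final; incubate 16 hr; add CellTiter-Fluor, 30 min; read fluorescence.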

[4] = target: Estrogen receptor (Homo sapiens) (UniProt P03372); experiment: qHTS assay to identify small molecule antagonists of the estrogen receptor alpha (ER-alpha) signaling pathway using the BG1 cell line in the presence of 0.1 nM 17-beta-estradiol (AID 1259244); note: nearly all actives have a fitted effect of over 50% in size
Summary of the method: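 Antagonist mode: compounds in DMSO are pinned onto VM7Luc4E2 reporter cells, 0.1 nM final 17beta-estradiol is added, and after 22 h at 37C luciferase luminescence is measured with ONE-Glo.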

[5] = qHTS assay to identify small molecule phospholipidosis (PLD) inducers (AID 1259344; active = well fitted curve in the direction sought with a large enough effect; an effect the other way counts as inactive or inconclusive)
Summary of the method: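 Phospholipid accumulation was scored by imaging: fixed, Hoechst-counterstained HepG2 cells stained with LipidTOX Red after 24 h compound exposure at 37 C. Read-outs were pit count and pit intensity per well or per cell, with amiodarone and DMSO controls.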

[6] = qHTS assay to identify small molecule HDAC inhibitors (AID 1259364);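 note: wild-type HCT-116 cells with endogenous class I/II HDAC activity; top concentration of the series differs between compounds; nearly all actives have a fitted effect of over 45% in size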
Summary of the method: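 Cells (HCT-116, wild type) are seeded at 1,500 per well, incubated overnight, treated with compound in DMSO for 2 hr, then developed with HDAC-Glo I/II reagent for 30 min at room temperature.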

[7] = qHTS assay to identify small molecule HDAC inhibitors - cell viability counter screen (AID 1259365); note: series mostly up to about 92 µM; nearly all actives have a fitted effect of over 50% in size
Summary of the method: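 Cytotoxicity was gauged in wild-type HCT-116 cells after a brief 2hr treatment with DMSO-dissolved compounds at 37C and 5% CO2, using CellTiter-Glo luminescence developed for 30min at room temperature.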

[8] = qHTS assay to identify small molecule agonists of the sonic hedgehog signaling (Shh) pathway - cell viability counter screen (AID 1259366); note: nearly all actives have a fitted effect of over 50% in size
Summary of the method: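 Stable Gli1-Luc NIH/3T3 clone, 2,000 cells/well. Compound exposure 24hr at 37C. Read-out: CellTiter-Fluor fluorescence.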

[9] = qHTS assay to identify small molecule antagonists of the sonic hedgehog signaling (Shh) pathway - cell viability counter screen (AID 1259367); note: nearly all actives have a fitted effect of over 55% in size
Summary of the method: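 Viability was read by CellTiter-Fluor fluorescence in the same wells, reagent added 23 hr into compound treatment and incubated 1 hr at 37C. The 3T3 Gli1-Luc reporter cells (2,000/well) received conditioned medium after compound and ran 24 hr.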

[10] = qHTS assay to identify small molecule agonists of the sonic hedgehog signaling (Shh) pathway (AID 1259368; calls by dose curve;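 note: NIH/3T3-derived 3T3Gli1-Luc cells carrying a stable Gli1-driven firefly luciferase reporter; series mostly up to about 92 µM; nearly all actives have a fitted effect of over 15% in size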)
Summary of the method: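 Cells of a mouse NIH/3T3 clone stably expressing luciferase under the Gli1 transcriptional response element are exposed to test chemicals for 24 hr at 37 C. Pathway activation is detected as a rise in luminescence.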

[11] = qHTS assay to identify small molecule antagonists of the sonic hedgehog signaling (Shh) pathway (AID 1259369; calls by dose curve; note: nearly all actives have a fitted effect of over 45% in size)
Summary of the method: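 Cells are plated and held 4hr at 37 C, compounds (DMSO) are pinned in, conditioned medium is added to stimulate the pathway, and after 24hr luciferase reagent is added for 30min before luminescence is read.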

[12] = target: Estrogen receptor beta (Homo sapiens) (UniProt Q92731); experiment: qHTS assay to identify small molecule agonists of the estrogen receptor beta (ER-beta) signaling pathway (AID 1259377; active = well fitted activation curve with a large enough effect in the signal ratio in the repeat runs, not every such curve was filed as active; the % refers to the signal ratio)
Summary of the method: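 Measured by fluorescence intensity from a B/G FRET beta-lactamase substrate (2 h, room temperature) in ER-beta-UAS-bla HEK293T cells treated with DMSO-dissolved compounds for 16 hr at 37C and 5% CO2.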

[13] = target: Estrogen receptor beta (Homo sapiens) (UniProt Q92731); experiment: qHTS assay to identify small molecule antagonists of the estrogen receptor beta (ER-beta) signaling pathway (AID 1259378; active = well fitted inhibition curve with a large enough effect in the signal ratio in the repeat runs, not every such curve was filed as active; the % refers to the signal ratio)
Summary of the method: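 Antagonist mode: compounds added to beta-lactamase reporter HEK293T ER-beta-UAS cells stimulated with E2 (1nM final), 16 hr at 37C. LiveBLAzer B/G FRET substrate, 2 hours room temperature, fluorescence read-out.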

[14] = qHTS assay to identify small molecule agonists of the estrogen receptor beta (ER-beta) signaling pathway - cell viability counter screen (AID 1259380); note: nearly all actives have a fitted effect of over 30% in size
Summary of the method: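 Cytotoxicity is measured in parallel with the reporter screen: after 16 hr compound exposure at 37C and a 2 hr LiveBLAzer step, CellTiter-Glo is added to the same ER-beta-UAS-bla HEK293T wells and luminescence read after 30 min.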

[15] = qHTS assay to identify small molecule antagonists of the estrogen receptor beta (ER-beta) signaling pathway - cell viability counter screen (AID 1259382);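 note: HEK293T cells carrying ER-beta-UAS-bla reporter stimulated with estradiol; series mostly up to about 92 µM; nearly all actives have a fitted effect of over 55% in size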
Summary of the method: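 Cytotoxicity counter screen multiplexed with the beta-lactamase antagonist assay: GripTite HEK293T ER-beta-bla cells were treated 16 hr with test chemicals in the presence of 1nM 17-beta-estradiol, and viability was measured by CellTiter-Glo.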

[16] = target: Estrogen receptor (Homo sapiens) (UniProt P03372); experiment: qHTS assay to identify small molecule agonists of the estrogen receptor alpha (ER-alpha) signaling pathway in the presence of an antagonist (AID 1259383; calls by dose curve; note: top concentration of the series differs between compounds; nearly all actives have a fitted effect of over 15% in size)
Summary of the method: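 Agonist-mode confirmation in the presence of the ER antagonist ICI-182,780 at 10.0nM final. Breast-derived VM7Luc4E2 reporter cells were exposed to compounds for 22hr, and ERE-driven luciferase was quantified by luminescence.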

[17] = qHTS assay to identify small molecule agonists or antagonists of the thyroid stimulating hormone receptor (TSHR) signaling pathway - wild type cell line counter screen (AID 1259384; calls by dose curve)
Summary of the method: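 Counter screen in untransfected Hek293: compounds (15-point titration, triplicate) plus phosphodiesterase inhibitor Ro20-1724 added after 18 h plating; 30 min RT. Intracellular cAMP via competitive d2/cryptate immunoassay, 1 h incubation.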

[18] = target: Androgen receptor (Homo sapiens) (UniProt P10275); experiment: qHTS assay to identify small molecule antagonists of the androgen receptor (AR) signaling pathway using the MDA cell line in the presence of 0.5 nM R1881 (AID 1259243); note: nearly all actives have a fitted effect of over 50% in size
Summary of the method: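 Stably transfected MDA-kb2 cells express luciferase from an MMTV promoter bearing both AR and GR response elements. Compounds plus 0.5 nM R1881 (final) were incubated 16 hr at 37C without CO2, then luminescence measured.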

[19] = qHTS assay to identify small molecule agonists of the androgen receptor (AR) signaling pathway in the presence of an antagonist - cell viability counter screen (AID 1259379);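 note: MDA-kb2 human breast cancer cells carrying an MMTV luciferase reporter; series mostly up to about 92 µM; nearly all actives have a fitted effect of over 25% in size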
Summary of the method: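 Cytotoxicity is assessed by CellTiter-Fluor in MDA-kb2 cells carrying an MMTV-driven luciferase reporter. Cells receive 3.0uM nilutamide plus compounds at 15 concentrations and incubate 16 hr at 37C without CO2 before fluorescence reading.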

[20] = target: Androgen receptor (Homo sapiens) (UniProt P10275); experiment: qHTS assay to identify small molecule agonists of the androgen receptor (AR) signaling pathway in the presence of an antagonist (AID 1259381; calls by dose curve; note: nearly all actives have a fitted effect of over 15% in size)
Summary of the method: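 Agonist-mode confirmation screen: human MDA-kb2 cells stably expressing luciferase under an MMTV promoter bearing AR and GR response elements, co-treated with 3.0uM nilutamide (final). Luminescence measured after 16hr compound incubation.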
% is set by controls: 0 for no effect and ±100 for the full control effect.

Estrogen receptor (Homo sapiens), sequence (P03372 whole entry, looked up): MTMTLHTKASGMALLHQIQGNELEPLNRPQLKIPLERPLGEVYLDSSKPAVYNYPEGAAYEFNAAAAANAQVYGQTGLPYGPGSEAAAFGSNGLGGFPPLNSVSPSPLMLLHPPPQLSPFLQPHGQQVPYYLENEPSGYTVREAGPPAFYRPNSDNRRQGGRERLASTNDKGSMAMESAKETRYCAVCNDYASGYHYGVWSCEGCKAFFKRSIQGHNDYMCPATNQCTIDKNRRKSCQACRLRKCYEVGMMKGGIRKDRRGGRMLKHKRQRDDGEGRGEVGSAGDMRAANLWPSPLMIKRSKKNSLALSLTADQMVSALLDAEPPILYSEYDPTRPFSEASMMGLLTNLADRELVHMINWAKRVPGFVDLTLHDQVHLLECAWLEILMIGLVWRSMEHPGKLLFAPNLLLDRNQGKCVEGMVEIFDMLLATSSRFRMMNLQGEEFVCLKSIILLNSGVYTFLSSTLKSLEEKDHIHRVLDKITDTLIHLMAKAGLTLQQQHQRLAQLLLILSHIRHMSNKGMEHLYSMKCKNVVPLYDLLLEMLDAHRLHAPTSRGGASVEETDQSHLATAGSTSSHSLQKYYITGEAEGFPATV
Androgen receptor (Homo sapiens), sequence (P10275 whole entry, looked up): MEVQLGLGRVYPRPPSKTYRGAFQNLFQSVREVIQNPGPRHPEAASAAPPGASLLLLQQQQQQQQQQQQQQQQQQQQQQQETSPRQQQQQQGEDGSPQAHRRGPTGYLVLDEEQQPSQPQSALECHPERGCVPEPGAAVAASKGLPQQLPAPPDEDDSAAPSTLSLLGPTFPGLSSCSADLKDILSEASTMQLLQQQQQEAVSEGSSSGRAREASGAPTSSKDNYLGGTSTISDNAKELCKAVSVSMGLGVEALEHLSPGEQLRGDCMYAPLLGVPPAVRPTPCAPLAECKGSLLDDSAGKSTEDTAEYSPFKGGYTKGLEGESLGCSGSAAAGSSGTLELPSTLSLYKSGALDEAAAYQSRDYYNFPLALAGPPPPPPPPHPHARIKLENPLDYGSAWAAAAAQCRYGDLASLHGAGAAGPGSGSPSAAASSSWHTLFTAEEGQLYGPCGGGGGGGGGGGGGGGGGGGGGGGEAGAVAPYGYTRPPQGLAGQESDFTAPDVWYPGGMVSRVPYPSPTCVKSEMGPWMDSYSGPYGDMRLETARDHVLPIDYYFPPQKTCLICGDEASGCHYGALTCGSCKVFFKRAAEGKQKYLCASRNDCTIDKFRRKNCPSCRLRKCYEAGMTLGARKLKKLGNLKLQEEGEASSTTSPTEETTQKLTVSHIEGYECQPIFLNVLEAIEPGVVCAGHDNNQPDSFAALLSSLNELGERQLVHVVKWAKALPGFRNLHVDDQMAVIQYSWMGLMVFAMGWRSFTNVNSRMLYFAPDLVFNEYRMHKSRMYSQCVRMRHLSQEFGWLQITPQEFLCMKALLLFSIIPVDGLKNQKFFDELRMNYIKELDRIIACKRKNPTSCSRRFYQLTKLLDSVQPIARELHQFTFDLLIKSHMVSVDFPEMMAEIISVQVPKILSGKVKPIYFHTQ
Estrogen receptor beta (Homo sapiens), sequence (Q92731 whole entry, looked up): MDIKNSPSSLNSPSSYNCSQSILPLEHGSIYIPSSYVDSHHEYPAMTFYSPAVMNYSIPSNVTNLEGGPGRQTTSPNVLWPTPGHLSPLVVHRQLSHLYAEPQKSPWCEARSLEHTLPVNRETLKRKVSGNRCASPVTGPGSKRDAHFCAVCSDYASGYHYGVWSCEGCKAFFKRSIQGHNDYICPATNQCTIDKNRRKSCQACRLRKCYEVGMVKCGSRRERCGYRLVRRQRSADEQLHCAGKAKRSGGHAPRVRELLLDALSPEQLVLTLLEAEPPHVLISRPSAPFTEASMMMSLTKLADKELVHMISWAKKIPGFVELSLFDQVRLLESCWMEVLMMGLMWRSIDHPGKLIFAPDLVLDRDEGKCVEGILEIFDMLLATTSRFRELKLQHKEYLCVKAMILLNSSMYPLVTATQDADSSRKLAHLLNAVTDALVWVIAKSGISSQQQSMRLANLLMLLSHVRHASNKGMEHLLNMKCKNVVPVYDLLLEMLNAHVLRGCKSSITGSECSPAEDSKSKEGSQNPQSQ

CC(=O)CCCCn1c(=O)c2c(ncn2C)n(C)c1=O
inactive: outcome [1] | Potency [2] | outcome [3] | Potency [4] | outcome [5] | Potency [6] | outcome [7] | Potency [8] | Potency [9] | outcome [10] | Potency [11] | Potency [12] | outcome [13] | Potency [14] | outcome [15] | outcome [16] | outcome [17]

CC/C=C\CC1=C(C)CCC1=O
inactive: outcome [1] | Potency [2] | outcome [3] | Potency [18] | Potency [6] | outcome [7] | Potency [9] | outcome [10] | Potency [11] | Potency [12] | outcome [13] | Potency [19] | Potency [14] | Potency [20] | outcome [15] | outcome [17]

CCCOC(=O)C(C)O (stereo unspecified)
inactive: outcome [1] | Potency [2] | outcome [3] | Potency [18] | Potency [6] | outcome [7] | Potency [8] | Potency [9] | outcome [10] | Potency [11] | Potency [12] | outcome [13] | Potency [20] | outcome [15] | outcome [16] | outcome [17]

CCOc1cc(NC(C)=O)ccc1C(=O)OC
inactive: outcome [1] | Potency [2] | outcome [3] | Potency [4] | outcome [5] | Potency [6] | outcome [7] | Potency [8] | Potency [9] | outcome [10] | Potency [11] | Potency [19] | Potency [14] | outcome [15] | outcome [16] | outcome [17]

C[C@H](CCC(=O)O)[C@H]1CC[C@H]2[C@@H]3C(=O)C[C@@H]4CC(=O)CC[C@]4(C)[C@H]3CC(=O)[C@]12C
inactive: outcome [1] | Potency [2] | outcome [3] | Potency [4] | outcome [5] | Potency [6] | outcome [7] | Potency [8] | Potency [9] | outcome [10] | Potency [11] | Potency [12] | outcome [13] | Potency [19] | Potency [14] | outcome [15] | outcome [16] | outcome [17]

Cc1cccc(OCC(O)CNC(C)(C)C)c1C (stereo unspecified)
inactive: outcome [1] | Potency [2] | outcome [3] | Potency [18] | Potency [6] | outcome [7] | Potency [9] | outcome [10] | Potency [11] | Potency [20] | outcome [17]

C=C(C)C(=O)OCCN(CC)CC
inactive: outcome [1] | Potency [2] | outcome [3] | Potency [18] | Potency [6] | outcome [7] | Potency [8] | Potency [9] | outcome [10] | Potency [11] | Potency [19] | Potency [20] | outcome [15] | outcome [17]

Cc1nc2n(c(=O)c1CCN1CCC(c3noc4cc(F)ccc34)CC1)CCC[C@H]2O
inactive: cytotoxicity increase [1] -0.979% [at 15.8 µM] | activity change, negative = cytotoxicity [2] 1.89% [at 19 µM] | viability change, negative = cytotoxic [3] 9.15% [at 19 µM] | activity change, negative = inhibition [4] 1.12% [at 19 µM] | outcome [5] | activity change, negative = inhibition [6] -1.31% [at 19 µM] | activity change, negative = cytotoxicity [7] -0.155% [at 19 µM] | viability change, negative = cytotoxic [9] -0.26% [at 19 µM] | activity change [10] -0.0213% [at 18.9 µM] | activity change, negative = inhibition [11] -4.73% [at 19 µM] | activation [12] 1.63% [at 19 µM] | activity, negative = inhibition [13] 0.444% [at 19 µM] | activity change, negative = cytotoxicity [19] -2.37% [at 19 µM] | activity change, negative = cytotoxicity [14] -7.67% [at 19 µM] | activity change, negative = cytotoxicity [15] 1.75% [at 19 µM] | activation [16] 0% [at 19 µM] | cAMP activity change [17] -2.33% [at 18.9 µM]

CCN1CCc2nc(N)oc2CC1
inactive: outcome [1] | Potency [2] | outcome [3] | Potency [4] | outcome [5] | Potency [6] | outcome [7] | Potency [8] | Potency [9] | outcome [10] | Potency [11] | Potency [12] | outcome [13] | Potency [19] | outcome [16] | outcome [17]
